A selection: hits, their analogues and other compounds. The true share with any hit is near 10%.
CtBP-E1A inh: qHTS Assay for Inhibitors of the CtBP/E1A Interaction | CtBP / adenovirus E1A interaction (AlphaScreen) | AlphaScreen GST-E1A/His-CtBP binding, 1536-well; stronger effect = lower value | activity change, % (no concentration beside the values) | hit rate 0.49% among 340,000 | AID 651724, 2012; in the data active means activity change below about -65%; inconclusive means mostly about -30% to -63%; further: on the % scale 0 is the no-effect control and ±100 the full control effect
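Steps: dispense buffer (Tris pH 8.0, NaCl 300 mM, TCEP 1 mM, BSA, Tween 20); add 5X protein mix (GST-E1A, His-CtBP, 125 nM each); pin 23 nL compound; 2 h at 37 °C, dark; add 5X beads (50 ug/mL); 1 h; read.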
BAZ2B block: qHTS Assay for Inhibitors of BAZ2B | Bromodomain adjacent to zinc finger domain protein 2B (Homo sapiens), Q9UIF8 | AID 504333, 2011 | Potency, µM (highest dose often 114 µM), for the others: at the top dose activity change, negative = inhibition, hits mostly inhibitors | AlphaScreen BAZ2B-H3K14Ac peptide displacement | hit rate 4.4% among 360,000; further: potency means the concentration at half of the fitted maximal effect; on the % scale 0 is the no-effect control and ±100 the full control effect; nearly all actives have a fitted effect of over 60% in size
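AlphaScreen displacement: compounds (up to 110uM) incubated 30 min at room temperature with a preformed 50 nM BAZ2B/50 nM biotinylated H3K14Ac peptide complex in PBS pH 7.4 with Tween-20. Donor and acceptor beads at 10 ug/mL final added, 20 min light-protected before reading.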
JMJD2A Tudor inh: qHTS Assay for Inhibitors of JMJD2A-Tudor Domain; AlphaScreen JMJD2A-Tudor / H3K4me3 peptide binding; Potency, µM (doses to about 114 µM), for inactives: at the highest dose activity change, negative = inhibition, hits mostly inhibitors; hit rate 4.4% among 390,000; AID 504339, 2011; further: potency means the concentration at half of the fitted maximal effect; on the % scale 0 is the no-effect control and ±100 the full control effect; nearly all actives have a fitted effect of over 50% in size
Six1-Eya2 inh: qHTS Assay for Inhibitors of the Six1/Eya2 Interaction; AID 651725, 2012; activity change, % (no concentration beside the values); Homeobox protein SIX1 (Homo sapiens) + Protein phosphatase EYA2 (Homo sapiens), …; AlphaScreen GST-Six1/His-Eya2 binding, biochemical; stronger effect = lower value; hit rate 0.56% among 360,000; in the data active means activity change below about -65%; inconclusive means mostly about -30% to -63%; further: on the % scale 0 is the no-effect control and ±100 the full control effect
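GST-Six1 + His-Eya2 (5X stock: 250/500 nM); Tris pH 8.0, 300 mM NaCl, 0.05% BSA, 0.02% Tween 20; GSH donor/Ni acceptor beads; 1 h 37 °C dark; AlphaScreen readout.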
HP1b chromo inh: HTS for Inhibitors of HP1-beta Chromodomain Interactions with Methylated Histone Tails. Chromobox protein homolog 1 (Homo sapiens), P83916. AlphaScreen HP1-beta / biotin-H3K9me3 peptide binding. Potency, µM (doses to about 114 µM), without a hit: at the highest dose activity change, negative = inhibition, actives largely listed as inhibitors. hit rate 0.56% among 390,000. AID 540317, 2011; further: potency means the concentration at half of the fitted maximal effect; nearly all actives have a fitted effect of over 70% in size
Target sequence (P83916 whole entry, looked up): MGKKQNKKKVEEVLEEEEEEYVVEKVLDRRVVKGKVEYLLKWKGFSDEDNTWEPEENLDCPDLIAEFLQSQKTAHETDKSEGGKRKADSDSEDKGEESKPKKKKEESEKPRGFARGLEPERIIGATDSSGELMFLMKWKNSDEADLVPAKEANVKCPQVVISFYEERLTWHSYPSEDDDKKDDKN
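HP1-beta protein (50 nM final) preincubated 30 min at room temperature with biotinylated H3(1-18)K9me3 peptide (50 nM) in PBS pH 7.4, 0.01% Tween-20, then compound added for 30 min. AlphaScreen streptavidin donor/nickel chelate acceptor beads (10 ug/mL final), 30 min dark, luminescence read.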
G9a block: qHTS Assay for Inhibitors of Histone Lysine Methyltransferase G9a; Histone-lysine N-methyltransferase EHMT2 (Homo sapiens), Q96KQ7; G9a H3K9 monomethylation, AlphaScreen, 2 h; AID 504332, 2011; hit rate 8.8% among 350,000; Potency, µM (highest dose often 102 µM), without a hit: at the highest dose activity, negative = inhibition, actives largely listed as inhibitors; further: potency means the concentration at half of the fitted maximal effect; on the % scale 0 is the no-effect control and ±100 the full control effect; nearly all actives have a fitted effect of over 75% in size
Target sequence (Q96KQ7 913-1193 limits assumed): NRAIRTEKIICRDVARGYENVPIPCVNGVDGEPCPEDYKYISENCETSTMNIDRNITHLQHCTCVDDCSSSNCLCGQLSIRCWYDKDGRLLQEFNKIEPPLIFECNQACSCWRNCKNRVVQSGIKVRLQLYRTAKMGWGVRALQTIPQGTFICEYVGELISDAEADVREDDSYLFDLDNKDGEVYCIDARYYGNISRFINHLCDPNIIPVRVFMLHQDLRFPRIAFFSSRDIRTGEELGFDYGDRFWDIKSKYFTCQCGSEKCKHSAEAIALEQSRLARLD
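AlphaScreen detection with an anti-monomethyl H3K9 antibody quantified product after a 2 h room-temperature reaction containing 500 nM biotinylated H3K9 peptide, 20 µM SAM and 20 nM enzyme, which had been preincubated 15 min with compound.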
The depositor's hits bear a star; ? = inconclusive; · = no result given; [ ] = dose if it differs, or a comment. Unless noted, the call rests on the fitted dose curve; in most records, active means well fitted inhibition curve with a large enough effect; inconclusive means small, poorly fitted or top-dose-only effect; inactive means no such curve, though single readings can be large or run the other way.

SMILES | CtBP-E1A inh | BAZ2B block | JMJD2A Tudor inh | Six1-Eya2 inh | HP1b chromo inh | G9a block
O=C(COc1ccccc1[N+](=O)[O-])N1CCC(Cc2ccccc2)CC1 | · | · | -5.3%[11.4 µM] | -3.0 | -20.9% | ?
Cc1cc2c(Nc3ccc(C(=O)O)cc3)ncnc2s1 | -18.2 | -3.2% | -9.0% | 6.9 | 30.3% | ·
COCCN=c1scc(-c2ccco2)n1/N=C/c1ccc(O)c(O)c1O | -78.7* | 7.94µM* | 31.6µM* | -83.8* | 7.94µM* | 10µM*
Cc1ccc(NC2=CC(c3ccccc3F)N(c3ccc(C)cc3)C2=O)cc1 (stereo not drawn) | · | ? | -32.6% | · | 5.3% | ?
COc1ccc(CCNc2nc3c(-c4cccc(C)c4)nnn3c3ccccc23)cc1OC | · | -2.4% | -1.7% | · | 22.4% | 1.0%[59 µM]
C=C(C)C(=O)Oc1ccc(N=Nc2ccc(C)cc2)ccc1=O | -11.3 | · | 3.55µM* | ? | 10µM* | ·
CC1CCCN(C(=O)c2sc3cc([N+](=O)[O-])ccc3c2Cl)C1 (stereo not drawn) | -21.1 | 50.1µM* | ? | -22.7 | ? | 39.8%[0.501 µM]
CCn1c(=O)c(C(=O)NCCCO)c(O)c2ccccc21 | -2.6 | · | 28.2µM* | -1.7 | 1.6% | ?
CCC(C)c1ccccc1OCCn1c(CCNC(=O)C2CCCCC2)nc2ccccc21 (stereo not drawn) | · | · | -16.2%[57.1 µM] | · | 5.7%[57 µM] | ·
CCN(CC)c1ccc(NC2=C(Cl)C(=O)c3ccccc3C2=O)cc1 | ? | 2.24µM* | 2.51µM* | ? | 3.98µM* | 1.78µM*
CCOc1cccc(NC(=O)/C(C#N)=C/c2cccnc2)c1 | -6.1 | -5.1% | -12.6% | -1.8 | 18.9% | -5.0%[59 µM]
CC(=O)c1cccc(Nc2nc(=O)c3cccnc3s2)c1 | 0.7 | -5.2% | -9.0% | -14.1 | 26.2% | 50.1µM*
O=c1c(-c2ccc(F)cc2)nc2cnc(N3CCOCC3)nc2n1C1CC1 | · | · | · | · | · | 10.8%[0.501 µM]
CCC1c2ccc(C)n2CCN1C(=O)Nc1ccccc1C(=O)OC (stereo not drawn) | -1.2 | -27.7% | -32.1% | 2.2 | 7.8% | 50.1µM*
N#Cc1nc(COc2ccccc2Cl)oc1N1CCCC1 | -0.6 | 12.6µM* | ? | -23.0 | ? | 7.94µM*
Cc1ccc(CN(C(=O)Cn2nnc3ccccc32)C(C(=O)NCc2ccco2)c2ccc(C)o2)cc1 (stereo not drawn) | -1.6 | -3.6% | -9.7% | -11.3 | 32.7% | -3.7%[59 µM]
CCOC(=O)C1CCN(Cc2ccc(F)c(Br)c2)CC1 | 8.3 | 50.1µM* | 3.16µM* | 4.7 | -50.2% | ?
CCc1ccc(-n2c(=O)c3c4c(sc3n(CC(=O)c3ccc(F)cc3)c2=O)CCC4)cc1 | · | 2.2% | -16.0% | · | 13.2% | 0.1%[59 µM]
O=C(c1ccc(S(=O)(=O)N2CCCCC2)cc1)N1CCN(c2ccccc2)CC1 | 4.1 | -5.0% | -20.9% | 0.5 | 13.6% | -5.3%[12.7 µM]
Cc1ccc(-n2cnc3cc(C(=O)NC4CCCCCC4)ccc32)cc1Cl | · | -11.0% | ? | · | 23.9% | -25.8%[59 µM]
CCOc1ccc(C(=O)Nc2cc(-c3nc4ccccc4o3)ccc2C)cc1Cl | · | 2.5% | -23.2% | · | 5.3% | 11.0%[59 µM]
Cc1ccc(NS(=O)(=O)c2ccc(N/N=C/c3ccncc3)c([N+](=O)[O-])c2)c(C)c1 | 2.2 | -9.4% | -14.2%[57.1 µM] | 0.2 | 43.5% | -4.0%
COc1cccc(-n2cc(C(=O)Oc3cccc(C(F)(F)F)c3)c3ccccc3c2=O)c1 | · | -1.9% | -17.1% | · | 22.5%[57 µM] | 49.3%[59 µM]
CN(C)c1ccc(NC(=O)CN2CCC(NC(=O)C3CCCCC3)CC2)cc1 | 0.0 | -38.0% | ? | 13.6 | -18.4% | ?
CCOC(=O)c1sc2cc([N+](=O)[O-])cc(SCC(=O)OC)c2c1N | ? | 39.8µM* | 44.7µM* | ? | ? | 7.94µM*
CCOC(=O)N1CCN(C(=O)CSc2nc(-c3cccc(C)c3)ns2)CC1 | 1.6 | -5.1% | 31.6µM* | 2.1 | -5.4% | 31.6µM*

High-throughput results as filed in PubChem.
